Test results taken from the supplement of paper PMC6555819.

What was measured:
Experiment in all cases: PBM binding z-score (relative to random genomic background probes); higher = stronger binding; sequences stand for … in GC…GCGATTGACAGCGTAGAATGAAGG
[1] = test system: FXR:RXRa (NR concentration 270 nM, RXRa partner concentration 90 nM)
Outline: (§1)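 Custom Agilent 4×180K protein-binding microarrays carried double-stranded probes, each with a 34-nt variable region. These regions held direct-repeat seeds, single-nucleotide variants, half-site ablations and random human genomic background sequences. Ligand-free nuclear receptor dimers were incubated on the arrays for 1 h, antibodies against each partner (one per run) detected binding, and scanned fluorescence was regression-normalized. Binding z-scores take the random background probes as reference.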

[2] = test system: LXRa:RXRa (NR concentration 270 nM, RXRa partner concentration 90 nM)
Outline: as §1

[3] = test system: LXRa homodimer (NR concentration 270 nM)
Outline: as §1

[4] = test system: LXRb:RXRa (NR concentration 270 nM, RXRa partner concentration 90 nM)
Outline: as §1

[5] = test system: LXRb homodimer (NR concentration 270 nM)
Outline: as §1

[6] = test system: PPARa:RXRa (NR concentration 270 nM, RXRa partner concentration 90 nM)
Outline: as §1

[7] = test system: PPARg:RXRa (NR concentration 180 nM, RXRa partner concentration 90 nM)
Outline: as §1

[8] = test system: PPARg:RXRa 270nM:90nM, anti-RXR (NR concentration 270 nM, RXRa partner concentration 90 nM)
Outline: as §1

[9] = test system: PPARg:RXRa 30nM:10nM, anti-RXR (NR concentration 30 nM, RXRa partner concentration 10 nM)
Outline: as §1

[10] = test system: PPARg:RXRa 90nM:30nM, anti-RXR (NR concentration 90 nM, RXRa partner concentration 30 nM)
Outline: as §1

[11] = test system: PPARg:RXRa DBDmut IVT, anti-RXR (DBD mutation: RXRa K156A/R161A, NR concentration 270 nM, RXRa partner concentration 90 nM)
Outline: as §1

[12] = test system: PPARg:RXRa IVT, anti-PPARg (NR concentration 270 nM, RXRa partner concentration 90 nM)
Outline: as §1

[13] = test system: PPARg DBDmut:RXRa IVT, anti-PPARg (DBD mutation: PPARg1 K132A/R137A, NR concentration 270 nM, RXRa partner concentration 90 nM)
Outline: as §1

[14] = test system: PPARg DBDmut IVT, anti-PPARg (DBD mutation: PPARg1 K132A/R137A, NR concentration 270 nM)
Outline: as §1

[15] = test system: PPARg homodimer (NR concentration 180 nM)
Outline: as §1

[16] = test system: PXR:RXRa (NR concentration 270 nM, RXRa partner concentration 90 nM)
Outline: as §1

[17] = test system: PXR homodimer (NR concentration 270 nM)
Outline: as §1

[18] = test system: RARa:RXR (NR concentration 270 nM, RXRa partner concentration 90 nM)
Outline: as §1

[19] = test system: RARa homodimer (NR concentration 270 nM)
Outline: as §1

[20] = test system: RARb:RXRa (NR concentration 270 nM, RXRa partner concentration 90 nM)
Outline: as §1

ATATGTAGGTTAATGGTCATTCAGGTTGGTTCGC
PBM binding z-score [1]: 0.826
PBM binding z-score [2]: 1.09
PBM binding z-score [3]: 0.821
PBM binding z-score [4]: 1.24
PBM binding z-score [5]: 0.469
PBM binding z-score [6]: 4.6
PBM binding z-score [7]: 7.74
PBM binding z-score [8]: 7.54
PBM binding z-score [9]: 6.76
PBM binding z-score [10]: 7.88
PBM binding z-score [11]: 7.35
PBM binding z-score [12]: 7.31
PBM binding z-score [13]: 4.17
PBM binding z-score [14]: 3.57
PBM binding z-score [15]: 2.47
PBM binding z-score [16]: 1.23
PBM binding z-score [17]: 0.787
PBM binding z-score [18]: 0.723
PBM binding z-score [19]: 1.49
PBM binding z-score [20]: 1.45

ATATGTAGGTTAAGGCTCATTCAGGTTGGTTCGC
PBM binding z-score [1]: 0.549
PBM binding z-score [2]: 0.861
PBM binding z-score [3]: 0.334
PBM binding z-score [4]: 0.683
PBM binding z-score [5]: 0.0062
PBM binding z-score [6]: 3.43
PBM binding z-score [7]: 5.54
PBM binding z-score [8]: 5.46
PBM binding z-score [9]: 2.91
PBM binding z-score [10]: 5.15
PBM binding z-score [11]: 7.51
PBM binding z-score [12]: 7.12
PBM binding z-score [13]: 5.15
PBM binding z-score [14]: 3.53
PBM binding z-score [15]: 2.08
PBM binding z-score [16]: 0.38
PBM binding z-score [17]: 0.413
PBM binding z-score [18]: 0.411
PBM binding z-score [19]: 0.882
PBM binding z-score [20]: 1.02

CAAACTAAGTCACGAAAGGTCAAAGTCGAATGAC
PBM binding z-score [1]: 5.23
PBM binding z-score [2]: 6.68
PBM binding z-score [3]: 6.01
PBM binding z-score [4]: 5.99
PBM binding z-score [5]: 2.17
PBM binding z-score [6]: 5.89
PBM binding z-score [7]: 4.13
PBM binding z-score [8]: 4.96
PBM binding z-score [9]: 2.48
PBM binding z-score [10]: 4.04
PBM binding z-score [11]: 2.8
PBM binding z-score [12]: 3.64
PBM binding z-score [13]: 0.905
PBM binding z-score [14]: 0.93
PBM binding z-score [15]: 3.63
PBM binding z-score [16]: 6.08
PBM binding z-score [17]: 2.1
PBM binding z-score [18]: 6.41
PBM binding z-score [19]: 1.43
PBM binding z-score [20]: 4.83

CCTACTGGGCAAAAGGTCATTGATTCCAATGCTC
PBM binding z-score [1]: 4.38
PBM binding z-score [2]: 5.09
PBM binding z-score [3]: 3.89
PBM binding z-score [4]: 4.36
PBM binding z-score [5]: 0.466
PBM binding z-score [6]: 5.57
PBM binding z-score [7]: 10.4
PBM binding z-score [8]: 9.29
PBM binding z-score [9]: 9.17
PBM binding z-score [10]: 9.67
PBM binding z-score [11]: 2.57
PBM binding z-score [12]: 5.1
PBM binding z-score [13]: -0.086
PBM binding z-score [14]: -0.781
PBM binding z-score [15]: 3.07
PBM binding z-score [16]: 4.91
PBM binding z-score [17]: 1.5
PBM binding z-score [18]: 5.73
PBM binding z-score [19]: 1.77
PBM binding z-score [20]: 4.35

AATACATGGTCACTAGGCCAGAGTAGGTACGAAT
PBM binding z-score [1]: -0.31
PBM binding z-score [2]: -0.00437
PBM binding z-score [3]: -0.0579
PBM binding z-score [4]: -0.301
PBM binding z-score [5]: -0.193
PBM binding z-score [6]: 0.587
PBM binding z-score [7]: 1.65
PBM binding z-score [8]: 1.15
PBM binding z-score [9]: 0.153
PBM binding z-score [10]: 0.688
PBM binding z-score [11]: 1.04
PBM binding z-score [12]: 2.74
PBM binding z-score [13]: 0.798
PBM binding z-score [14]: 1.09
PBM binding z-score [15]: 0.338
PBM binding z-score [16]: -0.198
PBM binding z-score [17]: -0.158
PBM binding z-score [18]: -0.153
PBM binding z-score [19]: -0.0326
PBM binding z-score [20]: 1.14

AGTCAAAGTTCATCTAAGTAACGTAAGATATGCT
PBM binding z-score [1]: 6.46
PBM binding z-score [2]: 5.91
PBM binding z-score [3]: 4.97
PBM binding z-score [4]: 3.59
PBM binding z-score [5]: 1.65
PBM binding z-score [6]: 4.76
PBM binding z-score [7]: 6.53
PBM binding z-score [8]: 6.27
PBM binding z-score [9]: 3.47
PBM binding z-score [10]: 5.55
PBM binding z-score [11]: 0.404
PBM binding z-score [12]: 2.37
PBM binding z-score [13]: 0.832
PBM binding z-score [14]: 1.41
PBM binding z-score [15]: 2.51
PBM binding z-score [16]: 4.78
PBM binding z-score [17]: 4.97
PBM binding z-score [18]: 3.48
PBM binding z-score [19]: 1.03
PBM binding z-score [20]: 5.03

CCTTACGGGTCACTGTCAGGTTATAGCATTTGGA
PBM binding z-score [1]: 5.05
PBM binding z-score [2]: 4.27
PBM binding z-score [3]: 0.129
PBM binding z-score [4]: 3.23
PBM binding z-score [5]: -0.0879
PBM binding z-score [6]: 4.73
PBM binding z-score [7]: 3.83
PBM binding z-score [8]: 4.04
PBM binding z-score [9]: 1.22
PBM binding z-score [10]: 2.8
PBM binding z-score [11]: 3.32
PBM binding z-score [12]: 3.7
PBM binding z-score [13]: 0.509
PBM binding z-score [14]: -0.255
PBM binding z-score [15]: 3.86
PBM binding z-score [16]: 3.99
PBM binding z-score [17]: -0.056
PBM binding z-score [18]: 4.71
PBM binding z-score [19]: 1.03
PBM binding z-score [20]: 3.87
